Here are results for 24 molecules from PubChem BioAssay (NCATS).

Assay [1] concerns Zika virus NS2B-NS3 protease (unlinked complex). As to the kind of experiment: Primary screen GU Rhodamine qHTS for Zika virus inhibitors: Unlinked NS2B-NS3 protease assay (AID 1347159). Also: nearly all actives have a fitted effect of over 60% in size. The method in brief:
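Percent inhibition derives from the 15-min fluorescence change (ex 480, em 540 nm), normalized to no-enzyme and no-inhibitor wells. Reactions contained 25 nM NS2B-NS3 complex and 1.5 microM substrate in 10 mM Tris-HCl pH 8.0.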

Assay [2] deals with Zika virus NS2B-NS3 protease (linked construct). Kind of assay: Primary screen NINDS Rhodamine qHTS for Zika virus inhibitors (AID 1347160). Also: nearly all actives have a fitted effect of over 55% in size. The method in brief:
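In 10 mM Tris-HCl pH 8.0 containing 0.01% Tween 20, linked NS2B-NS3 protease (25 nM final) is exposed to test compounds for 15 min. Cleavage of 1.5 microM Rhodamine110 substrate is tracked by fluorescence over 15 min.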

Inconclusive results are not listed. The source made the active and inactive calls. Calls follow the shape of the dose curve; as a rule, active = well fitted inhibition curve with a large enough effect; inconclusive = small, poorly fitted or top-dose-only effect; inactive = no such curve, though single readings can be large or run the other way. Where a SMILES comes first, the peptide text is derived from it. Bridges are numbered along the chain shown (N, C = ends). [ ]: non-standard residue; d: D form. The star is where a group is joined. X1 = CCC(C)C(N)C1=NC(C(=O)*)CS1; dOrn = NCCC[C@@H](N)C(=O)O
Potency is read from the fitted curve at half-maximal effect.

With `CCNC(=O)[C@H]1O[C@H](n2cnc3c(NCC(c4ccccc4)c4ccccc4)nc(C(=O)NCCNC(=O)NC4CCN(c5ccccn5)CC4)nc32)[C@H](O)[C@@H]1O`, the Potency result in assay [1] and in assay [2] was “inactive” each time.

Take `C=CC(C)(C)O[C@@H]1O[C@H](CO[C@@H]2OC[C@](O)(CO)[C@H]2O)[C@@H](O)[C@H](O)[C@H]1O`: the Potency entry in assay [1] and in assay [2] was “inactive” throughout.

Turning to `CC1(C)CC(=O)N(CCCCN2CCN(c3ncccn3)CC2)C(=O)C1`, the Potency entry in assay [1] and in assay [2] was “inactive” each time.

As to `COc1cc(/C=C/C(=O)OC(C)(C)C(OC2OC(CO)C(O)C(O)C2O)C(=O)OCc2ccc(OC3OC(CO)C(O)C(O)C3O)cc2)ccc1O` (stereo not drawn), the Potency entry in assay [1] and in assay [2] was “inactive” throughout.

For the molecule `OC[C@H]1O[C@@H](OC(CCCCc2ccc(O)cc2)CCc2ccc(O)cc2)[C@H](O[C@@H]2OC[C@](O)(CO)[C@H]2O)[C@@H](O)[C@@H]1O` (stereo partly drawn), the Potency entry in assay [1] and in assay [2] was “inactive” throughout.

As for `CC(C)[C@H]1CCC(CO)=C[C@@H]1/C=C(\CO)C(=O)O`, the Potency result in assay [1] and in assay [2] was “inactive” throughout.

Consider `CC(NCc1ccc(OCc2cccc(F)c2)cc1)C(N)=O` (stereo not drawn), for which the Potency result in assay [1] and in assay [2] was “inactive” throughout.

On to `O=C(CCO[C@@H]1O[C@H](CO)[C@@H](O)[C@H](O)[C@H]1O)c1ccc(O)cc1`, for which the Potency result in assay [1] and in assay [2] was “inactive” each time.

In the case of `CCC(C)C(N)C1=NC(C(=O)N[C@@H](CC(C)C)C(=O)N[C@H](CCC(=O)O)C(=O)N[C@H](C(=O)N[C@H]2CCCCNC(=O)[C@H](CC(N)=O)NC(=O)[C@@H](CC(=O)O)NC(=O)[C@H](Cc3cnc[nH]3)NC(=O)[C@@H](Cc3ccccc3)NC(=O)[C@H]([C@@H](C)CC)NC(=O)[C@@H](CCCN)NC2=O)[C@@H](C)CC)CS1` (stereo partly drawn) (X1-L[dE]IK[dOrn]I[dF]H[dD]N; lactam 4-C), the Potency entry in assay [1] and in assay [2] was “inactive” throughout.

Take `CCC(CC)n1ccc2c(C(=O)NCc3c(C)cc(C)[nH]c3=O)cc(C#N)cc21`: the Potency result in assay [1] and in assay [2] was “inactive” each time.

Turning to `COc1ccc(/C=C/C(=O)O[C@@H]2[C@@H](OC(C)=O)[C@@H](OC(C)=O)[C@H](O[C@H]3[C@@H]4C=CO[C@@H](O[C@@H]5O[C@H](CO)[C@@H](O)[C@H](O)[C@H]5O)[C@@H]4[C@@]4(CO)O[C@@H]34)O[C@H]2C)cc1O`, the Potency result in assay [1] and in assay [2] was “inactive” throughout.

`C[C@@H]1CC[C@]2(C(=O)O[C@@H]3O[C@H](CO)[C@@H](O)[C@H](O)[C@H]3O)CC[C@]3(C)C(=CCC4[C@@]5(C)C[C@@H](O)[C@H](O)C(C)(C)C5CC[C@]43C)C2[C@]1(C)O` (stereo partly drawn): the Potency result in assay [1] and in assay [2] was “inactive” throughout.

On to `Cc1c(CN(C)C(=O)/C=C/c2cnc3c(c2)CCC(=O)N3)oc2ccccc12`, for which the Potency entry in assay [1] and in assay [2] was “inactive” each time.

As for `CC1=CC(=O)CC(C)(CO[C@@H]2O[C@H](CO)[C@@H](O)[C@H](O)[C@H]2O)C1(O)/C=C/C(C)=C/C(=O)O` (stereo partly drawn), the Potency result in assay [1] and in assay [2] was “inactive” in each case.

Regarding `NC1CCC(N[C@@H]2C[C@H]2c2ccccc2)CC1` (stereo partly drawn), the Potency entry in assay [1] and in assay [2] was “inactive” each time.

Consider `CCC(C)(O)C(O)C(=O)OCc1ccc(O[C@@H]2O[C@H](CO)[C@@H](O)[C@H](O)[C@H]2O)c(OC)c1` (stereo partly drawn), for which the Potency entry in assay [1] and in assay [2] was “inactive” each time.

As to `CC1CC(=O)C2=C(O1)OC1(C)CCC3C(C)(C)C=CC(=O)C3(C)C1C2` (stereo not drawn), the Potency in assay [1] is 28.2 µM (active); in assay [2] it was 12.6 µM (active).

As for `CCC[C@@H]1C[C@@H](C(=O)N[C@H](C(C)Cl)[C@H]2O[C@H](SC)[C@H](O)[C@@H](O)[C@H]2O)N(C)C1` (stereo partly drawn), the Potency entry in assay [1] and in assay [2] was “inactive” throughout.

Regarding `CN(C)C/C=C/C(=O)Nc1ccc(C(=O)Nc2cccc(Nc3ncc(Cl)c(-c4c[nH]c5ccccc45)n3)c2)cc1`, the Potency result in assay [1] and in assay [2] was “inactive” throughout.

In the case of `CC(=O)O[C@H]1[C@H](C)[C@@H](O)[C@H]2[C@@H]1C=C(C(=O)O)[C@H]1C[C@@H]3[C@H]([C@H]21)[C@H]1C(=O)O[C@@H]2CC[C@@]3(C)O[C@]1(O)[C@@H]2C`, the Potency entry in assay [1] and in assay [2] was “inactive” throughout.

`COc1cc(C2OCC3C(c4ccc(OC5OC(CO)C(O)C(O)C5O)c(OC)c4)OCC23)ccc1O` (stereo not drawn): the Potency result in assay [1] and in assay [2] was “inactive” in each case.

Consider `CC1=CC(=O)C[C@H]2[C@@H]1CC[C@@H](C)[C@]21CO[C@H](c2ccoc2)C1=O`, for which the Potency result in assay [1] and in assay [2] was “inactive” throughout.

As for `CC1NC(=O)CNC(=O)C(C(C)C)NC(=O)C2CCCN2C(=O)C(C(C)C)NC(=O)C(Cc2c[nH]c3ccccc23)NC1=O` (stereo not drawn) (cyclo(GAWVPV); configuration not given here), the Potency result in assay [1] and in assay [2] was “inactive” in each case.

Consider `COC(=O)[C@@]1(O)C=CC[C@@H]2[C@@]3(C)C[C@@H](c4ccoc4)OC(=O)[C@H]3CC[C@]21C`, for which the Potency result in assay [1] and in assay [2] was “inactive” throughout.
